Assay results taken from PubChem BioAssay (Tox21).
Inconclusive results are not listed. The source made the active and inactive calls. Unless noted, calls come from the whole dose curve; as a rule, active = well fitted curve in the direction sought with a large enough effect in the repeat runs; inconclusive = weak or mixed curves; inactive = no such curve, though single readings can be large; an effect the other way counts as inactive or inconclusive.

Columns and labels:
[1] = qHTS assay to identify small molecule agonists of the estrogen receptor alpha (ER-alpha) signaling pathway in the presence of an antagonist - cell viability counter screen (AID 1259386);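 note: cells exposed to compounds for 22 h at 37 °C before the viability read; nearly all actives have a fitted effect of over 30% in size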; note: potency is the fitted concentration of half-maximal effect
Summary of the method: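 Cells are starved of estrogens for 5 days in charcoal-stripped serum, seeded for 24hr and co-treated with ICI-182,780 (10.0nM final) and test compounds. After 22hr at 37C, viability is read as CellTiter-Fluor fluorescence.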

[2] = target: Progesterone receptor (Homo sapiens) (UniProt P06401); experiment: qHTS assay to identify small molecule agonists of the progesterone receptor (PR) signaling pathway (AID 1346784; calls by dose curve; note: nearly all actives have a fitted effect of over 30% in size)
Sequence of Progesterone receptor (Homo sapiens) (P06401 whole entry, looked up): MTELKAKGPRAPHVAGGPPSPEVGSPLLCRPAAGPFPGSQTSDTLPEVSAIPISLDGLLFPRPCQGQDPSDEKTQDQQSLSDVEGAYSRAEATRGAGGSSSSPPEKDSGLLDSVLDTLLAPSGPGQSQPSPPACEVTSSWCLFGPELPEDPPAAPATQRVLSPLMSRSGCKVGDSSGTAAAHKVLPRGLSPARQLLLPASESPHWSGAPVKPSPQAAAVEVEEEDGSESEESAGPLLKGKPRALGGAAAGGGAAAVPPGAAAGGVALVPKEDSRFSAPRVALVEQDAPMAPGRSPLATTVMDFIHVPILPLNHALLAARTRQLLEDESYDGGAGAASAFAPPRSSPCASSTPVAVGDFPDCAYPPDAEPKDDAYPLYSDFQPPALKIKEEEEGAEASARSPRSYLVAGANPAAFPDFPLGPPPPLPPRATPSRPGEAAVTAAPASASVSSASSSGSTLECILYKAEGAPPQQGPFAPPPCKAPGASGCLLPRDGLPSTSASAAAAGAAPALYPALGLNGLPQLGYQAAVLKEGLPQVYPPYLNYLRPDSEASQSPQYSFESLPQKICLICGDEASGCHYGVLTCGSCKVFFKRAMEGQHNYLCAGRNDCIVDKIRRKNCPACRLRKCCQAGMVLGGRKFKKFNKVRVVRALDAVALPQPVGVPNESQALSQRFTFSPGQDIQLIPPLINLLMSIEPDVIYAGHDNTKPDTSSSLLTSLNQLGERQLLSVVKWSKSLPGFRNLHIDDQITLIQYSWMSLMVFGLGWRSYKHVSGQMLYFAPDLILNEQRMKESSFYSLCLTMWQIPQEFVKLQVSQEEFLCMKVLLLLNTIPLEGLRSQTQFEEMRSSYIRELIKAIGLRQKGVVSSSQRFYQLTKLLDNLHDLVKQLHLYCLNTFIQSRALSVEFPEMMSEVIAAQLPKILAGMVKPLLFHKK
Summary of the method: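 Agonist qHTS: compounds pinned onto 3,000 PR-UAS-bla HEK 293T cells per well in charcoal-stripped serum medium, 16hr at 37C, then beta-lactamase activity measured by LiveBLAzer FRET fluorescence after 2 hours at room temperature.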

[3] = qHTS assay to identify small molecule antagonists of the TGF-beta/Smad signaling pathway - cell viability counter screen (AID 1346824); note: nearly all actives have a fitted effect of over 50% in size
Summary of the method: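 SBE-bla HEK 293T cells, incubated overnight, then compound plus 0.25 ng/mL TGF-beta1 (stock added) for 5 hr at 37 C. Viability was read in the same wells by CellTiter-Glo luminescence after 30 min at room temperature.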

[4] = qHTS assay to identify small molecule agonists of the TGF-beta/Smad signaling pathway - cell viability counter screen (AID 1346829); note: top concentration of the series differs between compounds; nearly all actives have a fitted effect of over 45% in size
Summary of the method: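 After overnight seating at 37 C and 5% CO2, reporter cells got compounds for 5 hr and FRET substrate for 2 hr; cell viability then came from CellTiter-Glo luminescence.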

[5] = qHTS assay to identify small molecule agonists of the TGF-beta/Smad signaling pathway (AID 1346859; active = well fitted activation curve with a large enough effect in the signal ratio in the repeat runs, not every such curve was filed as active; the % refers to the signal ratio; note: series mostly up to about 77 µM)
Summary of the method: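 Fluorescence (ex 405 nm; em 460 and 530 nm) was read 2 h after LiveBLAzer FRET substrate at RT. The preceding compound treatment of overnight-plated SBE-bla HEK293T cells lasted 5 h at 37 C.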

[6] = target: Thyrotropin-releasing hormone receptor (Homo sapiens) (UniProt P34981); experiment: qHTS assay to identify small molecule antagonists of the thyrotropin-releasing hormone receptor (TRHR) signaling pathway (AID 1346877; active = well fitted inhibition curve with a large enough effect in the repeat runs, not every such curve was filed as active; note: series mostly up to about 51 µM)
Sequence of Thyrotropin-releasing hormone receptor (Homo sapiens) (P34981 whole entry, looked up): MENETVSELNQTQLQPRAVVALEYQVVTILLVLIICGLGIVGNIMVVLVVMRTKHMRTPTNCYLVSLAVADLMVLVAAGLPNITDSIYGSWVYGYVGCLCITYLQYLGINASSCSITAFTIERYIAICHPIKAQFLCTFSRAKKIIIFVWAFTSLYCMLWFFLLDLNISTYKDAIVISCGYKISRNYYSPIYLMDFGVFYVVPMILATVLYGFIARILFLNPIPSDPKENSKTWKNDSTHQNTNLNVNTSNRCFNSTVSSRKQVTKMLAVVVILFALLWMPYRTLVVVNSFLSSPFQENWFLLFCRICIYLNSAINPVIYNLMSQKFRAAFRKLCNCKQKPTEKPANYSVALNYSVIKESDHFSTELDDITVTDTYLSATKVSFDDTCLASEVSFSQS
Summary of the method: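 Cells (TRHR-HEK293) are plated and kept 18 h at 37 °C/5% CO2. A calcium-sensitive dye is added for 2 h, compound follows for 5 min at room temperature, and TRH is then given at 1 nM final.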

[7] = target: Thyrotropin-releasing hormone receptor (Homo sapiens) (UniProt P34981); experiment: qHTS assay to identify small molecule agonists of the thyrotropin-releasing hormone receptor (TRHR) signaling pathway (AID 1346891; calls by dose curve; note: series mostly up to about 58 µM)
Summary of the method: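 Agonist-mode intracellular calcium readout: kinetic fluorescence over 3 min at 1 s intervals after compound addition to TRHR-HEK293 cells (18 h seeded, 2 h dye-loaded at 37 C). Fifteen concentrations, triplicates.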

[8] = Caspase-3/7 induction in HepG2 cells by small molecules, qHTS assay (AID 1346978); note: nearly all actives have a fitted effect of over 15% in size
Summary of the method: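 Wild-type HepG2 cells, 2,000/well, settled 5 hr at 37 C and 5% CO2, then compound-treated for 17 hr; caspase-3/7 activity read by luminescent Caspase-Glo 3/7 after 30 min at room temperature.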

[9] = Caspase-3/7 induction in CHO-K1 cells by small molecules, qHTS assay (AID 1346980); note: nearly all actives have a fitted effect of over 15% in size
Summary of the method: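 Wild-type CHO-K1 cells exposed to compounds for 17hr at 37 C, 5% CO2. Caspase-3/7 activity then measured by Caspase-Glo 3/7 luminescence after 30min at room temperature.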

[10] = target: Nuclear receptor subfamily 1 group I member 2 (Homo sapiens) (UniProt O75469); experiment: Human pregnane X receptor (PXR) small molecule agonists, qHTS assay (AID 1346982); note: nearly all actives have a fitted effect of over 35% in size; note: potency is the fitted concentration of half-maximal effect
Sequence of Nuclear receptor subfamily 1 group I member 2 (Homo sapiens) (O75469 whole entry, looked up): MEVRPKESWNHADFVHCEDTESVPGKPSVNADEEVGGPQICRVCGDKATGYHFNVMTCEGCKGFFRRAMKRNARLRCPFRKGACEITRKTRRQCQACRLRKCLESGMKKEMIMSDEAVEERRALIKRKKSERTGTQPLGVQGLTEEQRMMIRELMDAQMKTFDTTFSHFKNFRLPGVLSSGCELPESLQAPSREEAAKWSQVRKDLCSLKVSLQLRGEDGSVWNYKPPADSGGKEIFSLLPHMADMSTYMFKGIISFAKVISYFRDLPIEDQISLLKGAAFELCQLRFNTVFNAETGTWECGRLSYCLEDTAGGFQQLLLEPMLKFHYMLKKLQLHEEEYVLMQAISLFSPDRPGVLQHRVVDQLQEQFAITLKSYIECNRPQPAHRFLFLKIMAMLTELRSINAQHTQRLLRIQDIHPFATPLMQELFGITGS
Summary of the method: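 Agonist mode qHTS: PXR-Luc HepG2 cells plated 5 hr before DMSO-dissolved compounds were pinned in, cultured 24 hr at 37 C, 5% CO2; ONE-Glo luminescence readout.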

[11] = target: Nuclear receptor subfamily 1 group I member 2 (Rattus norvegicus) (UniProt Q9R1A7); experiment: Rat pregnane X receptor (rPXR) activation by small molecules, qHTS assay (AID 1346983); conditions: rPXR luciferase reporter cells, One-Glo luminescence, 24 h; max activation: hits give high values; note: nearly all actives have a fitted effect of over 20% in size
Sequence of Nuclear receptor subfamily 1 group I member 2 (Rattus norvegicus) (Q9R1A7 whole entry, looked up): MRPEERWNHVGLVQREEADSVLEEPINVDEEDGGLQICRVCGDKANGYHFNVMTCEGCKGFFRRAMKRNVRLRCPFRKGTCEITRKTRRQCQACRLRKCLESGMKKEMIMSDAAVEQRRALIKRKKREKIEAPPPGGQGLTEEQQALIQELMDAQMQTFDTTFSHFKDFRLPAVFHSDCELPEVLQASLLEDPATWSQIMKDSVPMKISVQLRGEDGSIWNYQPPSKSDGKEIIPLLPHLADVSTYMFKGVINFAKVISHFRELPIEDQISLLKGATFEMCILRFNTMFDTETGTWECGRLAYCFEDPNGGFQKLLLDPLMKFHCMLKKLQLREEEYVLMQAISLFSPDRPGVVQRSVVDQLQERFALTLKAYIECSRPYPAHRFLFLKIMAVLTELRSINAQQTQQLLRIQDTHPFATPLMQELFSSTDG
Summary of the method: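 Cell-based rPXR activation assay: rPXR cells, 2,000 per well, rested 5hr at 37 C, then exposed to compounds in DMSO for 24 hr at 37 C. Luciferase activity read by One-Glo luminescence after 30 min at room temperature.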

[12] = target: Nuclear receptor subfamily 1 group I member 2 (Homo sapiens) (UniProt O75469); experiment: CYP3A4 induction through human pregnane X receptor (PXR) by small molecules, qHTS assay (AID 1346984); note: nearly all actives have a fitted effect of over 40% in size; note: potency is the fitted concentration of half-maximal effect
Summary of the method: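 Steps: seed DPX-2 cells, 5 hr at 37C; pin-transfer compounds; 24 hr at 37C; add Luciferin-IPA (3uM final), 3 hr at 37C; add One-Glo, 30 min RT; read luminescence.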

[13] = target: Nuclear receptor subfamily 1 group I member 2 (Homo sapiens) (UniProt O75469); experiment: Human pregnane X receptor (PXR) activation by small molecules, qHTS assay (AID 1346985); note: nearly all actives have a fitted effect of over 40% in size
Summary of the method: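 DPX-2 cells (HepG2 co-transfected with a PXR response element and a CYP3A4-promoter luciferase construct) were seeded at 2,000 per well, rested 5 hr at 37C, then exposed to DMSO-dissolved compounds for 24 hr. Activation was read as luciferase luminescence.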

[14] = target: Cytochrome P450 2D6 (Homo sapiens) (UniProt P10635); experiment: Cytochrome P450 Family 2 Subfamily D Member 6 (CYP2D6) small molecule antagonists: luciferase reporter qHTS assay (AID 1671196); note: nearly all actives have a fitted effect of over 50% in size; note: potency is the fitted concentration of half-maximal effect
Sequence of Cytochrome P450 2D6 (Homo sapiens) (P10635 whole entry, looked up): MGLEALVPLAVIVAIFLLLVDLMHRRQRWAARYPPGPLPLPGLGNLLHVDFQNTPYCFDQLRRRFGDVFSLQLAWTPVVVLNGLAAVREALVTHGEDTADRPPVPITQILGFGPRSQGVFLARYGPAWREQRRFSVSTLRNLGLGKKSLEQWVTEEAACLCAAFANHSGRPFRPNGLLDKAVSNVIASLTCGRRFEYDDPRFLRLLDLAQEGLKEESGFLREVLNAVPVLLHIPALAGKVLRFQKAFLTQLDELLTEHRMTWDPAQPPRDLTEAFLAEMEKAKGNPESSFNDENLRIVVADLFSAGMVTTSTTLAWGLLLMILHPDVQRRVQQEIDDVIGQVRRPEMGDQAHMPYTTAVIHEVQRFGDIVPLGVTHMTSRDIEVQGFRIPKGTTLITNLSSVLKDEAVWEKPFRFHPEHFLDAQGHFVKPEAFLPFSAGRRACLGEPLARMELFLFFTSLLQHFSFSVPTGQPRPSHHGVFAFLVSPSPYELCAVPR
Summary of the method: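 P450-Glo format: CYP2D6 converts a proluciferin substrate to luciferin in an NADPH-driven reaction lasting 1 h at room temperature. Light output, proportional to CYP2D6 activity, reflects interference by test chemicals.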

[15] = qHTS assay to identify small molecule antagonists of the progesterone receptor (PR) signaling pathway - cell viability counter screen (AID 1346798); note: nearly all actives have a fitted effect of over 50% in size; note: potency is the fitted concentration of half-maximal effect
Summary of the method: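 Cytotoxicity read as CellTiter-Glo luminescence (30 min, room temperature) in the same wells as the beta-lactamase readout. HEK293T PR-UAS-bla cells in charcoal-stripped 2% FBS received compound and R5020, then 16 h at 37C, 5% CO2.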

[16] = Human pregnane X receptor (PXR) small molecule agonists, qHTS cell viability counter screen (AID 1346977); note: nearly all actives have a fitted effect of over 50% in size; note: potency is the fitted concentration of half-maximal effect
Summary of the method: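 Same-well viability read: CellTiter-Fluor added after 23 hr compound exposure, fluorescence measured 1 hr later. Cells were PXR-Luc HepG2 seeded at 2,000/well in 5% charcoal-stripped FBS medium, rested 5 hr before dosing at 37 C.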

[17] = Caspase-3/7 induction in CHO-K1 cells by small molecules, qHTS cell viability counter screen (AID 1346979); note: nearly all actives have a fitted effect of over 35% in size
Summary of the method: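 Cytotoxicity counter screen: CellTiter-Fluor added to compound-treated wild-type CHO-K1 cells at 16 h (37C, 5% CO2), fluorescence measured 1 h later; same wells as caspase-3/7 measurement.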

[18] = Caspase-3/7 induction in HepG2 cells by small molecules, qHTS cell viability counter screen (AID 1346981); note: nearly all actives have a fitted effect of over 30% in size; note: potency is the fitted concentration of half-maximal effect
Summary of the method: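 Steps: seed 2,000 HepG2 cells per well; incubate 5 hr at 37 C; pin-add compounds in DMSO; incubate 16 hr; add CellTiter-Fluor; after 1 hr at 37 C and 5% CO2, read fluorescence.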

[19] = qHTS assay to identify small molecule agonists of the progesterone receptor (PR) signaling pathway - cell viability counter screen (AID 1346799; calls by dose curve; note: nearly all actives have a fitted effect of over 45% in size)
Summary of the method: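 Cytotoxicity measured by CellTiter-Glo luminescence (30 min, RT) in the same wells as the PR beta-lactamase agonist read. Those HEK293T cells had 16 h compound treatment at 37 C in 2% charcoal-stripped FBS medium.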

[20] = target: Progesterone receptor (Homo sapiens) (UniProt P06401); experiment: qHTS assay to identify small molecule antagonists of the progesterone receptor (PR) signaling pathway (AID 1346795; active = well fitted inhibition curve with a large enough effect in the signal ratio in the repeat runs, not every such curve was filed as active; the % refers to the signal ratio; note: potency is the fitted concentration of half-maximal effect)
Summary of the method: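 Antagonist mode with agonist R5020 at 1 nM final and 16 hr incubation at 37C. Reporter was beta-lactamase driven by UAS in HEK293T (PR-UAS-bla), 2% charcoal-stripped serum; signal from LiveBLAzer FRET substrate, 2 hr at room temperature.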
% is set by controls: 0 for no effect and ±100 for the full control effect.

Cc1ccccc1N=Nc1ccc(N=Nc2c(O)ccc3ccccc23)c(C)c1
inactive: Potency [1] | outcome [2] | Potency [3] | Potency [4] | outcome [5] | outcome [6] | Potency [7] | outcome [8] | Potency [9] | Potency [10] | max activation [11] 6.7% | Potency [13] | Potency [14]
active: Potency [12] 7.94 µM

OCC1CC2CC1C1CCC(CO)C21 (centres undefined)
active: Potency [15] 27.3 µM
inactive: Potency [1] | outcome [2] | Potency [3] | Potency [4] | outcome [5] | Potency [16] | outcome [8] | Potency [17] | Potency [9] | Potency [18] | Potency [10] | Potency [14]

NC(N)=N/N=C/c1c(Cl)cccc1Cl
inactive: outcome [2] | Potency [3] | Potency [4] | outcome [5] | outcome [6] | Potency [7] | outcome [8] | Potency [9] | Potency [10] | max activation [11] -2.41% | Potency [12] | Potency [13]
active: Potency [1] 15 µM | Potency [16] 29.8 µM | Potency [18] 29.8 µM | Potency [14] 13.8 µM

CCCCOC(O)CC (centres undefined)
inactive: Potency [1] | outcome [2] | Potency [3] | Potency [4] | outcome [5] | outcome [6] | Potency [7] | Potency [16] | outcome [8] | Potency [9] | Potency [18] | Potency [10] | Potency [14]

NCc1ccccc1
inactive: Potency [1] | outcome [2] | Potency [15] | Potency [3] | Potency [4] | outcome [5] | outcome [6] | Potency [7] | Potency [16] | outcome [8] | Potency [17] | Potency [18] | Potency [10]
active: Potency [14] 31.7 µM

CC(C)(C)c1cc(CO)cc(C(C)(C)C)c1O
inactive: Potency [1] | outcome [2] | Potency [15] | Potency [3] | Potency [4] | outcome [5] | outcome [6] | Potency [7] | Potency [16] | outcome [8] | Potency [9] | Potency [18]
active: Potency [14] 72.4 µM

CCOC(=O)CC(C)C
inactive: Potency [1] | Potency [15] | Potency [19] | Potency [3] | Potency [4] | outcome [5] | outcome [6] | Potency [16] | outcome [8] | Potency [17] | Potency [18] | Potency [10] | Potency [14]

O=C1[C@H](CC[C@H](O)c2ccc(F)cc2)[C@@H](c2ccc(O)cc2)N1c1ccc(F)cc1
inactive: Potency [1] | Potency [3] | Potency [4] | outcome [5] | Potency [16] | outcome [8] | Potency [9] | max activation [11] -2.85% | Potency [12] | Potency [13]
active: Potency [20] 23.7 µM | Potency [10] 29.8 µM | Potency [14] 30.9 µM

CC(C)CCCC(C)CCO (centres undefined)
inactive: Potency [1] | Potency [20] | Potency [15] | Potency [19] | Potency [3] | Potency [4] | outcome [5] | outcome [6] | Potency [7] | Potency [16] | outcome [8] | Potency [9] | Potency [18] | Potency [10] | Potency [14]
